# Key:
# Experiment in all cases: DAPPL (digital affinity profiling via proximity ligation, sequencing); 10 mM Tris-HCl pH 7.5, 50 mM NaCl, 1 mM DTT, 4% glycerol, room temperature, 30 min; GST-TFs on glutathione beads, 16-mer random dsDNA library, 0.1% formaldehyde crosslink after washing; high values mean tight binding
# Conditions in all cases: protein: recombinant; tags: N-terminal GST; dsDNA, one strand shown
# [1] = target: T1, FEV (Homo sapiens, UniProt Q99581 1-238)
# T1 sequence: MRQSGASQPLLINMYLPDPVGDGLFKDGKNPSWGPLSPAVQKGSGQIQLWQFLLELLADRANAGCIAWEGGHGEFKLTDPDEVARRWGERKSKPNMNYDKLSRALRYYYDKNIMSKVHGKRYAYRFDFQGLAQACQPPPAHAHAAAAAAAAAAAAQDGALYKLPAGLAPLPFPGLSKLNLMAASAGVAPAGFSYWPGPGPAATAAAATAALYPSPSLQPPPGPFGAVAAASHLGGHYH
# Summary of the method: (§1)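 GST fusions of human transcription factors were expressed in yeast and captured with glutathione beads. Once given DNA barcodes and pooled alongside a tag-only sample, they were incubated for 30 min at room temperature with 200 nmole of a random double-stranded 16-mer DNA library in Tris/NaCl/DTT/glycerol buffer, then washed, crosslinked (0.1% formaldehyde), proximity-ligated, PCR-amplified and sequenced on an Illumina NextSeq500. The binding signal of each hexamer is its read frequency for a factor divided by its frequency for the tag-only sample.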
# [2] = target: ETV5 (Homo sapiens, UniProt P41161 1-510)
# Chain of ETV5 (P41161 whole entry): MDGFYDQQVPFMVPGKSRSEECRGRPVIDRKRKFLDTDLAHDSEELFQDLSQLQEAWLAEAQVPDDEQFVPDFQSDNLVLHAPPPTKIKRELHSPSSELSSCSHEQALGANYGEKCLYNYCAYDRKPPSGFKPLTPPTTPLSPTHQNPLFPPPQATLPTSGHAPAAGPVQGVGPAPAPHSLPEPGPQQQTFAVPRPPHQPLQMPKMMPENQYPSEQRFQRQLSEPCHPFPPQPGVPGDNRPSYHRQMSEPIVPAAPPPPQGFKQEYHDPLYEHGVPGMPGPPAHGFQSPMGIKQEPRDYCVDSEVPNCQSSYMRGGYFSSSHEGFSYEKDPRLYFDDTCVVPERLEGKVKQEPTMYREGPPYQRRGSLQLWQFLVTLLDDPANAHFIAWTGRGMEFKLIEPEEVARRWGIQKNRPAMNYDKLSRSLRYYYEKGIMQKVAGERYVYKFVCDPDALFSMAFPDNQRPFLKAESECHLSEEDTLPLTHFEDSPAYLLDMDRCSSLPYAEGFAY
# Summary of the method: as §1
# [3] = target: T2, SPIC (Homo sapiens, UniProt Q8N5J4 1-248)
# T2 sequence: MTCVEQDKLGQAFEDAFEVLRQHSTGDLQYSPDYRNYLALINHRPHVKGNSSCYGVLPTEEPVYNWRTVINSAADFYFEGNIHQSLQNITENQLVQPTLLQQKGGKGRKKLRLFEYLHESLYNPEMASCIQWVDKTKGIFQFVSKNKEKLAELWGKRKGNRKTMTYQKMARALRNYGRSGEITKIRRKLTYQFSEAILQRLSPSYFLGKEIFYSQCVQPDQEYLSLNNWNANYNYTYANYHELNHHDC
# Summary of the method: as §1
# [4] = target: ELF4 (Homo sapiens, UniProt Q99607 1-663)
# Chain of ELF4 (Q99607 whole entry): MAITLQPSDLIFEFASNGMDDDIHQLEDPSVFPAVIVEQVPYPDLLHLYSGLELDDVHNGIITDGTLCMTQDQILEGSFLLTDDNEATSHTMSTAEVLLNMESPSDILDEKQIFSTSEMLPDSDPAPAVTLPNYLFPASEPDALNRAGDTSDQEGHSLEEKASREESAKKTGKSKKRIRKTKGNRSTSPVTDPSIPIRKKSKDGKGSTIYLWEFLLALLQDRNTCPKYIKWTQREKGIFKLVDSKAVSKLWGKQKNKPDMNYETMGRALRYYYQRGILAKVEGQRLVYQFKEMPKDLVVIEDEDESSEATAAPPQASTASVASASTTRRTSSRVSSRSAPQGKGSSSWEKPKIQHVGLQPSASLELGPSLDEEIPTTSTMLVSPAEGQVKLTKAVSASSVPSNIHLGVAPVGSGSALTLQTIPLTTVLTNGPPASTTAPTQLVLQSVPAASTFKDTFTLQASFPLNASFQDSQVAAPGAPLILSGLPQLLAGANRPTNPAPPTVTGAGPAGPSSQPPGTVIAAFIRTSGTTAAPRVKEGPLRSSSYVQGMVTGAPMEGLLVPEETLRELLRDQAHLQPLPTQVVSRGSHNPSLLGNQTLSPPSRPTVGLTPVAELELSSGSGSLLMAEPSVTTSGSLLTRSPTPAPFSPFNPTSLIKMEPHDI
# Summary of the method: as §1
# [5] = target: T3, ELK4 (Homo sapiens, UniProt P28324-2 1-405)
# T3 sequence: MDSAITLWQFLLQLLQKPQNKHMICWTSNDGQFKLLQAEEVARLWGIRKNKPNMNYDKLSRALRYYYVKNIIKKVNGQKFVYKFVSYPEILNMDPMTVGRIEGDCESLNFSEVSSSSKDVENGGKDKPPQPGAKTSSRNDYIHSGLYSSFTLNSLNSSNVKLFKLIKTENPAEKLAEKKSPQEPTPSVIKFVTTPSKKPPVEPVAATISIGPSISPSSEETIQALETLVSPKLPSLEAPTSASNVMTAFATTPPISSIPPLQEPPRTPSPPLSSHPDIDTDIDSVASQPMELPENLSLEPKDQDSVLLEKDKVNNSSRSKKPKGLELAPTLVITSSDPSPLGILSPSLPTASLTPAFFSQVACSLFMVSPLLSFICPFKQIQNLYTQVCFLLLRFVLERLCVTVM
# Summary of the method: as §1
# [6] = target: T4, ETV2 (Homo sapiens, UniProt O00321 1-342)
# T4 sequence: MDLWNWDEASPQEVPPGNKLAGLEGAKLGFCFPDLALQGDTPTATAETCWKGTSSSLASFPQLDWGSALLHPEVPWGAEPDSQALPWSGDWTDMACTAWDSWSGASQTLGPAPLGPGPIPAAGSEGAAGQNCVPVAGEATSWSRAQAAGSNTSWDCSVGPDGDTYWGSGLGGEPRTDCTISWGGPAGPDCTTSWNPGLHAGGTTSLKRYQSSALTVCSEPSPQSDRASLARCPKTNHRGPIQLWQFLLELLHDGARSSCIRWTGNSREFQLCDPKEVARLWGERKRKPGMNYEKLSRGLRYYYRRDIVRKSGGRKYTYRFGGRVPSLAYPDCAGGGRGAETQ
# Summary of the method: as §1
# [7] = target: T5, ELF3 (Homo sapiens, UniProt P78545 1-371)
# T5 sequence: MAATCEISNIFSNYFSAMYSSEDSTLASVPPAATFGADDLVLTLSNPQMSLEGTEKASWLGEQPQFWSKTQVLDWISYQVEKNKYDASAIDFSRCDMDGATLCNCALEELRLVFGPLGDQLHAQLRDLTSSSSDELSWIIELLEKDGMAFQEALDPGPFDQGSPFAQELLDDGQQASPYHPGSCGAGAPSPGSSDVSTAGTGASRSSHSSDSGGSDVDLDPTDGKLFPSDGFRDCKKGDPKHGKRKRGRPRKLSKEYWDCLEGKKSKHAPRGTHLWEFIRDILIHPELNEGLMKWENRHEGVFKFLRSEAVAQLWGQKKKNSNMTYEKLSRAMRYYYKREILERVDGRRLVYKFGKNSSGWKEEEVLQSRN
# Summary of the method: as §1
# [8] = target: ETV1 (Homo sapiens, UniProt P50549 1-477)
# Chain of ETV1 (P50549 whole entry): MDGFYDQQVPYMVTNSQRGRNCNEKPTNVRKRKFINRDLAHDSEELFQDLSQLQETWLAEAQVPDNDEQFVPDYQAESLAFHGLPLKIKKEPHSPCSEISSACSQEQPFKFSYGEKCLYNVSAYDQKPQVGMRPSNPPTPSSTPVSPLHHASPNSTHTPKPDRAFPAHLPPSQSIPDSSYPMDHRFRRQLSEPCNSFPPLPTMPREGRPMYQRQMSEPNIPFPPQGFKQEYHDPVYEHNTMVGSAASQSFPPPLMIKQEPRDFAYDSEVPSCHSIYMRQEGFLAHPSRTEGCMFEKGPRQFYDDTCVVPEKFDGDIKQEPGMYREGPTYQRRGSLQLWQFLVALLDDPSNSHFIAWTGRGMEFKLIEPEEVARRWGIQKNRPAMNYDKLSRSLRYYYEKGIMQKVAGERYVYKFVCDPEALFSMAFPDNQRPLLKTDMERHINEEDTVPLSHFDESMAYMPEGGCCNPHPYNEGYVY
# Summary of the method: as §1
# [9] = target: T6, ERF (Homo sapiens, UniProt P50548 1-548)
# T6 sequence: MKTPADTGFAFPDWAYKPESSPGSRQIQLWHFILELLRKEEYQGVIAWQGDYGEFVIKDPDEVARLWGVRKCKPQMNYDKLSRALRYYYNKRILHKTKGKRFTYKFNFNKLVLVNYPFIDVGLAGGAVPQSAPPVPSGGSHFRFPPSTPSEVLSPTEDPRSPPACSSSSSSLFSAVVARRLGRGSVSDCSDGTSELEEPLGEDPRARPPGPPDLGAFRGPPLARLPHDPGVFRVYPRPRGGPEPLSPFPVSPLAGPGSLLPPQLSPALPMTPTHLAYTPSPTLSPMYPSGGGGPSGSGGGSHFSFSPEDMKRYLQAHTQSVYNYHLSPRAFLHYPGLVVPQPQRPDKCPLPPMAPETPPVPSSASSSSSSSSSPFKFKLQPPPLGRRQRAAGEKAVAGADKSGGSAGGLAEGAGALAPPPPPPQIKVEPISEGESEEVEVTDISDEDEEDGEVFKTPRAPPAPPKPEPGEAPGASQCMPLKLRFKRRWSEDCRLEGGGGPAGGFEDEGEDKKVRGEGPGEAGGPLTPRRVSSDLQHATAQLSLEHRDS
# Summary of the method: as §1
# [10] = target: T7, ETV3L (Homo sapiens, UniProt Q6ZN32 1-361)
# T7 sequence: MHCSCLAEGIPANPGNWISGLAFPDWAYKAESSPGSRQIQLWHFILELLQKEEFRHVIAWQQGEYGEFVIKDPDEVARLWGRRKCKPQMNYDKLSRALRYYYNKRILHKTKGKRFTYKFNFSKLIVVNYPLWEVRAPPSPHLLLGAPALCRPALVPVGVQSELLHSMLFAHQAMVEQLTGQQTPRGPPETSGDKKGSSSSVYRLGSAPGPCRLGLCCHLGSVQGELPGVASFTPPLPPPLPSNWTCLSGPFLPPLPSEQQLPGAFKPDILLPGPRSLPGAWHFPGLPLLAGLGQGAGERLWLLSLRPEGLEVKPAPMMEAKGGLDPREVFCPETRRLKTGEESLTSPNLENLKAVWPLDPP
# Summary of the method: as §1
# [11] = target: T8, ETS2 (Homo sapiens, UniProt P15036 1-469)
# T8 sequence: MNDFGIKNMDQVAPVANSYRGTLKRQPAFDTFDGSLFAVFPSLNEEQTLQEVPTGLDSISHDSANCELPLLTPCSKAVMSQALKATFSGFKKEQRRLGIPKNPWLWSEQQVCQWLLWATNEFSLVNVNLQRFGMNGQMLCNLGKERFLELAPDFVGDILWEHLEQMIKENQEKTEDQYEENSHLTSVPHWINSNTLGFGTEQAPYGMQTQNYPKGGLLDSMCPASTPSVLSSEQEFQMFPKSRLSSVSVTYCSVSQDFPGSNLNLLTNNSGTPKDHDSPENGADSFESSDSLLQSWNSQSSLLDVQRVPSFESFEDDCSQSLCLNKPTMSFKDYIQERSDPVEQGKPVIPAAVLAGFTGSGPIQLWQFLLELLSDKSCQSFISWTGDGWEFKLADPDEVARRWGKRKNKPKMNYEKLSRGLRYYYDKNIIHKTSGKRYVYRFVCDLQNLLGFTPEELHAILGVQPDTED
# Summary of the method: as §1
# [12] = target: T9, SPDEF (Homo sapiens, UniProt O95238 1-335)
# T9 sequence: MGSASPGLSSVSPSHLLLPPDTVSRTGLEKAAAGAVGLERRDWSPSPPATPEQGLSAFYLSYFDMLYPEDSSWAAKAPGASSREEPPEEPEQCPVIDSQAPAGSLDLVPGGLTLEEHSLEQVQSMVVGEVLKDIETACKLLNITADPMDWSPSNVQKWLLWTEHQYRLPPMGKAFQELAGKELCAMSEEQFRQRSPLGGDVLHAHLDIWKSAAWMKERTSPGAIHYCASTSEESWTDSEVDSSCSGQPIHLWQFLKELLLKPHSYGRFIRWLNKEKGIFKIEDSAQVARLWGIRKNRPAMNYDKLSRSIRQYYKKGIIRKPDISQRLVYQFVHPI
# Summary of the method: as §1
# [13] = target: T10, ETV7 (Homo sapiens, UniProt Q9Y603 1-341)
# T10 sequence: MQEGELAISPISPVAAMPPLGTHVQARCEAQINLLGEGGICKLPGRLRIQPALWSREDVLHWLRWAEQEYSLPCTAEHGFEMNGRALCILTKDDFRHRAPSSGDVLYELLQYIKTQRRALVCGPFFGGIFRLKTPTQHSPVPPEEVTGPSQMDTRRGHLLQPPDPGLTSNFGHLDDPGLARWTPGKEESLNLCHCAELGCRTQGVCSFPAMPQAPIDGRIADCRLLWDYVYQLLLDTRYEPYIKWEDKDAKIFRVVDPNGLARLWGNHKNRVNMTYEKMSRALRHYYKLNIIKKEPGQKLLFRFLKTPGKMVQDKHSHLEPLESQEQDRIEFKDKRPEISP
# Summary of the method: as §1
# [14] = target: T11, ELF5 (Homo sapiens, UniProt Q9UKW6-2 1-255)
# T11 sequence: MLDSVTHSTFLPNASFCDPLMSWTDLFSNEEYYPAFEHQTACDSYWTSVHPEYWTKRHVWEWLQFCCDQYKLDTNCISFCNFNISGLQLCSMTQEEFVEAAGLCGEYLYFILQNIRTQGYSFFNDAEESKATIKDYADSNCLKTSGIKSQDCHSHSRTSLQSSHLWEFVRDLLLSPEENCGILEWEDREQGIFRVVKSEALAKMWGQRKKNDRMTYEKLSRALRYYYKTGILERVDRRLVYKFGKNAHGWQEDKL
# Summary of the method: as §1
# [15] = target: T12, ETV3 (Homo sapiens, UniProt P41162-2 1-143)
# T12 sequence: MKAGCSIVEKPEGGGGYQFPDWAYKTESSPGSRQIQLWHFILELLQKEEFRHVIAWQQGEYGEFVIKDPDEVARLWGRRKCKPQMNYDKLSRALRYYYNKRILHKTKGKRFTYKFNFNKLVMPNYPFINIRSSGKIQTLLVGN
# Summary of the method: as §1
# [16] = target: ETV6 (Homo sapiens, UniProt P41212 1-452)
# Chain of ETV6 (P41212 whole entry): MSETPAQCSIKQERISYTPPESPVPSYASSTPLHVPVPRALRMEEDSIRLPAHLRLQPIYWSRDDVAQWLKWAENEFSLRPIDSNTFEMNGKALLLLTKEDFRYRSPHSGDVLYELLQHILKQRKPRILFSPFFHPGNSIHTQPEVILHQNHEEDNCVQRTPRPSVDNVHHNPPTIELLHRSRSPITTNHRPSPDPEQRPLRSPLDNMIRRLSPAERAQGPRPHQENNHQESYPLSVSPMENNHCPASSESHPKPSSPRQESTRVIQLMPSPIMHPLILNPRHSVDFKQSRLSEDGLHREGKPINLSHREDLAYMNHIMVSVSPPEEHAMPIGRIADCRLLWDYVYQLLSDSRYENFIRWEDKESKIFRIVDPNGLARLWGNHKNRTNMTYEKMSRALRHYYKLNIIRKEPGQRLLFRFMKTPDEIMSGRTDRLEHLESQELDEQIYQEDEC
# Summary of the method: as §1
Sequence,binding signal [1],binding signal [2],binding signal [3],binding signal [4],binding signal [5],binding signal [6],binding signal [7],binding signal [8],binding signal [9],binding signal [10],binding signal [11],binding signal [12],binding signal [13],binding signal [14],binding signal [15],binding signal [16]
CTGCAC,"1.22 fold enrichment (6-mer frequency, TF over GST control)","1.17 fold enrichment (6-mer frequency, TF over GST control)","1.32 fold enrichment (6-mer frequency, TF over GST control)","1.2 fold enrichment (6-mer frequency, TF over GST control)","1.29 fold enrichment (6-mer frequency, TF over GST control)","1.24 fold enrichment (6-mer frequency, TF over GST control)","1.31 fold enrichment (6-mer frequency, TF over GST control)","1.13 fold enrichment (6-mer frequency, TF over GST control)","1.11 fold enrichment (6-mer frequency, TF over GST control)","1.16 fold enrichment (6-mer frequency, TF over GST control)","1.12 fold enrichment (6-mer frequency, TF over GST control)","1.17 fold enrichment (6-mer frequency, TF over GST control)","1.05 fold enrichment (6-mer frequency, TF over GST control)","1.1 fold enrichment (6-mer frequency, TF over GST control)","1.23 fold enrichment (6-mer frequency, TF over GST control)","1.24 fold enrichment (6-mer frequency, TF over GST control)"
CGTAAC,"1.09 fold enrichment (6-mer frequency, TF over GST control)","1.1 fold enrichment (6-mer frequency, TF over GST control)","1.27 fold enrichment (6-mer frequency, TF over GST control)","1.23 fold enrichment (6-mer frequency, TF over GST control)","1.13 fold enrichment (6-mer frequency, TF over GST control)","1.12 fold enrichment (6-mer frequency, TF over GST control)","1.18 fold enrichment (6-mer frequency, TF over GST control)","1.13 fold enrichment (6-mer frequency, TF over GST control)","1.09 fold enrichment (6-mer frequency, TF over GST control)","1.08 fold enrichment (6-mer frequency, TF over GST control)","1.15 fold enrichment (6-mer frequency, TF over GST control)","1.17 fold enrichment (6-mer frequency, TF over GST control)","1.07 fold enrichment (6-mer frequency, TF over GST control)","1.12 fold enrichment (6-mer frequency, TF over GST control)","1.16 fold enrichment (6-mer frequency, TF over GST control)","1.06 fold enrichment (6-mer frequency, TF over GST control)"
